Bioassay records from PubChem BioAssay.
Shiga toxin inh: blocks Shiga toxin action in Vero cells. Vero cells, Shiga toxin protein synthesis inhibition reporter. inhibition, % at 38.7 µM. 290,000 tested, 9.2% active. AID 2315; in the data active = inhibition mostly above about 28%, no sharp cut-off; inactive = mostly below about 43%
Cycloheximide cs: affects cycloheximide protein synthesis inhibition readout, counter-screen | cell reporter, cycloheximide protein synthesis inhibition counterscreen | 300,000 tested, 12% active | max response, % | AID 2314; in the data active = max response mostly above about 13%, no sharp cut-off; inactive = mostly below about 14%; also: read at 38.3 µM for the half of the compounds with a filed dose
Pf growth 96h: P. falciparum growth inhibition at 96 hours; P. falciparum luciferase reporter growth, 96 h; Potency, µM (highest dose often 28.7 µM), most hits filed as inhibitors; 320,000 tested, 6.9% active; AID 504834
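Erythrocytes infected with luciferase-expressing P. falciparum were dispensed at 2% hematocrit and 0.05% parasitemia (final), then incubated with compounds 96 hours at 37 C in 5% CO2. Luminescence after detection reagent addition reported growth.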
HCMV antiviral: inhibitors of human cytomegalovirus. HFF cells, HCMV-luciferase reporter, 72 h; hits give low values. activity change, negative = inhibition, % at 57.5 µM. 410,000 tested, 4.5% active; in the data active = activity change below about -60%; inconclusive = no clear call, values can overlap the other calls; inactive = above about -39%
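Screen run at 2 compound doses on HFFs infected with reporter HCMV, MOI 1 PFU/cell. Luciferase activity from cell lysates at 72 h post infection gave inhibition relative to buffer-only and Salinomycin wells.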
Pf growth 48h: inhibits P. falciparum growth in the first generation, 48 h; Potency, µM (doses to about 28.7 µM), actives largely listed as inhibitors; 310,000 tested, 5.9% active; AID 504832; P. falciparum luciferase growth in erythrocytes, 48 h
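Growth was read as firefly luciferase luminescence after a 48 h, 37 C, 5% CO2 exposure of compounds to reporter-bearing P. falciparum cultures (0.1% parasitemia, 2% hematocrit final) in Albumax-supplemented RPMI 1640.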
Numbers stand for hits; i = inactive; ? = inconclusive; nt = no result given; + = active, no number; ! = not active in a repeat; [ ] = remark or other dose. This is a sample that favours compounds with a hit; in the whole collection about 20% have one here. Unless noted, calls follow the shape of the dose curve; as a rule, active = well fitted inhibition curve with a large enough effect; inconclusive = small, poorly fitted or top-dose-only effect, or another doubt; inactive = no such curve, though single readings can be large or run the other way.

SMILES	Shiga toxin inh	Cycloheximide cs	Pf growth 96h	HCMV antiviral	Pf growth 48h
CC(=O)c1c(C)nc(-c2ccc(Cl)cc2)nc1N=CN(C)C	70	46	?	i	i
Cc1ccccc1-c1noc(C23CC4CC(CC(C4)C2)C3)n1	i	i	i	i	nt
COc1ccc(CNC(=O)c2ccc(-c3nc(CSc4ccc(C)cc4)c(C)o3)cc2)cc1OC	nt	nt	nt	i	nt
C[C@H](CO)N1C[C@H](C)[C@H](CN(C)C(=O)Nc2ccc(F)cc2)OCc2cnnn2CCCC1=O	nt	nt	nt	i	nt
CC(C)(C)Nc1nc(Cl)nc(NC(C)(C)C)n1	i	i	15µM	i	i
CC(C)COP(=O)(OCC(C)C)C(Nc1ccccc1)c1ccccc1 (configuration not stated)	i	i	?	i	?
O=C(CNC(=O)c1ccccc1Br)NCC(c1ccco1)N1CCCCC1 (configuration not stated)	nt	nt	nt	i	nt
CC(C)(C)N=Cc1c(O)ccc2oc3c(c12)CCCC3	i	i	i	i	i[0.00184 µM]
COc1ccc(N/C(=C2\CCCC2=O)C2CCCCC2)cc1	nt	nt	nt	i	nt
CC(C)(C)Nc1nc(NN)nc(NC(C)(C)C)n1	i	i	?	-85	?
O=C(CSc1nnnn1C1CC1)N1CCN(c2cccc(Cl)c2)CC1	nt	nt	nt	i	nt
Cc1ccc(S(=O)(=O)N/N=C/c2ccc(OCC(=O)NC(C)C)cc2)cc1	nt	nt	nt	i	nt
CCOC(=O)c1cnc2ccccc2c1NCc1ccco1	52	23	?	?	?
O=C(CSc1nnc(-c2ccccc2O)o1)Oc1ccc(OCc2ccccc2)cc1	101	31	?	?	i
CCOc1ccccc1/C=C/c1onc(C)c1S(=O)(=O)N1CCC(C(=O)N(CC)CC)CC1	i	i	i	+!	10µM
CCOC(=O)c1sc2ncnc(NCc3ccco3)c2c1C	i	i	i	i	nt
CNc1nc(Cl)nc(NC(C)(C)C)n1	i	i	i	i	i
CCOC(=O)c1cnc2ccccc2c1Nc1ccc2c(c1)OCCO2	154	110	i	-70	4.1µM
CCOC(=O)c1cnc2c(ccc3ccccc32)c1Nc1ccc(N(C)C)cc1	nt	nt	nt	i	nt
CCOC(=O)c1cnc2ccc(OC)cc2c1NCc1ccccc1	i	i	?	i	12µM
Cn1c(Nc2ccccc2)nc2cnc(Nc3cccc(Cl)c3)cc21	nt	nt	nt	i	nt
CCc1nc2ccc(C(=O)N3CCN(C(=O)c4ccco4)CC3)cn2c1N(C)C(=O)C1CCCCC1	nt	nt	nt	i	nt
CC1CCN(C(=O)c2ccccc2SCC(=O)NCC2CCCCC2)CC1	nt	nt	?	i	?
COc1ccc(Br)cc1CNC(=O)Cn1c(=O)c2cccn2c2ccc(F)cc21	nt	nt	nt	i	nt
O=[N+]([O-])c1cc2oc3c(c2c(C=NCc2ccncc2)c1O)CCCC3	i	i	?	nt	10µM
SMILES	Shiga toxin inh	Cycloheximide cs	Pf growth 96h	HCMV antiviral	Pf growth 48h
Cc1nnc(-c2ccc(Cl)cc2)nc1NCCN(C)C	i	i	i	i	i
CCOC(=O)c1cnc2ccc(OC)cc2c1Nc1cccc(C(C)=O)c1	nt	nt	nt	i	nt
Cc1ccc(C(=O)c2oc3ccccc3c2NC(=O)COc2ccc(C(C)C)cc2)cc1	nt	nt	nt	i	nt
O=P(Oc1ccccc1)(Oc1ccccc1)C(Nc1ccccc1)c1ccccc1 (configuration not stated)	i	i	1.7µM	i	?
CC(C)c1ccc(CN2CCN(C(=O)CSc3nnnn3C3CC3)CC2)cc1	nt	nt	12µM	-90	7.4µM
CN(Cc1ccccc1)C(=O)CN1C(=O)NC2(CCCc3sccc32)C1=O (configuration not stated)	nt	nt	nt	i	nt
COc1ccc(-c2c3c(=O)n(C)c(=O)n(C)c3cn2-c2ccccc2O)cc1	i	i	?	?	?
COc1ccc(S(=O)(=O)N2CCCCC2)cc1NC(=O)c1ccc(C)cc1	nt	nt	i	?	i
c1cncc(-c2noc(C34CC5CC(CC(C5)C3)C4)n2)c1	36	22	i	i	?
COc1ccc(-c2c3c(=O)n(C)c(=O)n(C)c3cn2-c2cc(OC)ccc2OC)cc1	i	i	i[5.75 µM]	i	13µM
CSc1nc(-c2ccccc2)nc(N)c1C(C)=O	i	i	i	nt	nt
CCOC(=O)c1cnc2ccc(OCC)cc2c1NCc1ccccc1OC	i	i	i	-70	12µM
CCN(CCN(C)C)C(=O)C1CCN(S(=O)(=O)c2c(C)noc2/C=C/c2ccccc2F)CC1	i	i	i	-99!	9.3µM
COc1ccc(-c2c3c(=O)n(C)c(=O)n(C)c3cn2Cc2cccnc2)cc1	126	17	?	i	i
CC(=O)c1c(C)nc(-c2ccc(Cl)cc2)nc1N	96	44	i	i	i
COc1ccc(-c2c3c(=O)n(C)c(=O)n(C)c3cn2Cc2ccccn2)cc1	i	i	i	i	i
